The values that follow come from PMC5540273 (PLoS ONE, 2017).
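Note: KINOMEscan kinase panel screen.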

The subject of one test is PRKG2. To be noted: concentration: 1 μM, replicates: in singlicate; n = 1.
In the case of `CSc1ccc(-c2cc3ncnc(SCC(=O)O)c3s2)cc1`, the “%Inh” value turned out to be 0%.

Regarding `CCc1nc(-c2cccc(C)c2)c(-c2ccnc(NCc3ccccc3)c2)s1`, the “%Inh” value is listed as 0%.

As to `COCCNC(=O)c1ccc(-c2cc(C(=O)NC3CC3)cc(F)c2C)cc1` [GW868318], the “%Inh” value was determined as 27%.

Regarding `COc1ccc(COc2cc(-n3cnc4ccccc43)sc2C(N)=O)cc1` [GSK1024304], the “%Inh” value came out at 0%.

For the molecule `COc1cc2ncn(-c3cc(OCc4sccc4Cl)c(C(N)=O)s3)c2cc1OC` [GSK448459], the “%Inh” value is 13%.

Regarding `O=C(NCCNc1ccnc(Nc2ccc(F)cc2)n1)c1cc2ccccc2s1` [GSK1379874], the “%Inh” value was 0%.

With `Cc1cccc(-c2nc(Nc3ccc4ncsc4c3)c3ccccc3n2)n1` [GW867588], the “%Inh” value is reported as 0%.

For `c1ccc(-c2n[nH]cc2-c2ccnc3ccccc23)nc1` [GW271431], the “%Inh” value was 8%.

As to `O=C(NCCNc1ccnc(Nc2ccc(F)cc2)n1)Nc1ccccc1F` [GSK1379880], the “%Inh” value is 0%.

In the case of `Cc1nnc(-c2ccc3occ(-c4ccc(C(C)O)cc4)c3c2)o1` (stereo not drawn), the “%Inh” value amounted to 34%.

Regarding `NS(=O)(=O)c1cccc(-c2ccc3nccc(-c4cccc(S(N)(=O)=O)c4)c3c2)c1` [GW867253], the “%Inh” value is on record as 0%.

For `CCCCCc1nc2c(N)ncnc2n1CCCCC` [SKF-97255], the “%Inh” value was 0%.

With `Cl.Oc1cccc(Nc2ccnc3cc(-c4ccncc4)ccc23)c1` [GW494601], the “%Inh” value was found to be 1%.

Take `Fc1ccc(-c2ncn(CCCN3CCOCC3)c2-c2cccnc2)cc1` [SB-211743]: the “%Inh” value came out at 0%.

With `Cc1ccc(C(=O)NCC(N)=O)cc1-n1c(C)cc(OCc2ccc(F)cc2F)c(Br)c1=O`, the “%Inh” value was found to be 12%.

On to `NS(=O)(=O)CCc1cccc(Nc2nccc(-c3c(-c4cccc(NC(=O)c5c(F)cccc5F)c4)nn4ccccc34)n2)c1` [GSK336735], for which the “%Inh” value turned out to be 0%.

Take `COC(=O)Nc1nc2cc(Oc3ccc(NC(=O)Nc4cc(F)ccc4F)cc3)ccc2[nH]1.Cl` [GW701424]: the “%Inh” value stood at 0%.

For `Cc1cn2c(=O)cc(N3CCOCC3)nc2n1Cc1cccc(Cl)c1Cl` [GSK2334006], the “%Inh” value stood at 0%.

Regarding `N#Cc1c(N2CCOCC2)sc(-c2ccn[nH]2)c1-c1ccc(Cl)cc1`, the “%Inh” value came to 8%.

As for `Cc1cccc(Cn2ccn3c(=O)cc(N4CCOCC4)nc23)c1` [GSK2297542], the “%Inh” value is listed as 9%.

Turning to `COc1ccc(CNC(=O)NC2CCN(c3ccnc(Nc4ccc(OC)cc4)n3)C2)cc1` (stereo not drawn) [GSK1379727], the “%Inh” value was found to be 0%.

As to `c1ccc(-c2cc(-c3c[nH]nc3-c3ccccn3)ccn2)cc1` [GW576604], the “%Inh” value is 0%.

Consider `COc1cc2c(cc1OCCN1CCN(C)CC1)ncc1c3ccc(C#N)cc3[nH]c21`, for which the “%Inh” value is 13%.

Consider `COc1ccc(Nc2nccc(N3CCC(NC(=O)Nc4cccc(C(C)=O)c4)C3)n2)cc1` (stereo not drawn) [GSK1379731], for which the “%Inh” value stood at 0%.

Turning to `Cc1ccc(NC(=O)c2ccnc(N3CCN(C)CC3)c2)cc1-c1ccc(C(=O)NCC2CC2)cc1` [GW775604], the “%Inh” value is recorded as 0%.

`Cc1c(Cn2c(C)nn3c(=O)cc(N4CCOC(C)C4)nc23)cccc1C(F)(F)F` (stereo not drawn) [GSK2344444]: the “%Inh” value stood at 0%.

As for `O=C(NCCCN1CCOCC1)c1cccc(Nc2nccc(Nc3ccc(Oc4ccccc4)cc3)n2)c1` [GW663929], the “%Inh” value is 5%.

For the molecule `Nc1nc(-c2ccc3c(N)n[nH]c3c2)cc(N2CCCC2)n1` [GSK2227430], the “%Inh” value worked out at 75%.

Turning to `Nc1nccc(-c2c(-c3ccc(F)cc3)ncn2C2CCN(CC(F)(F)F)CC2)n1` [SB-236560], the “%Inh” value was 27%.

On to `COc1ccc(S(=O)(=O)NC2CCN(c3cc(C)nc(Nc4cccc(C#N)c4)n3)CC2)cc1.O=C(O)C(F)(F)F` [GSK1653539], for which the “%Inh” value stood at 0%.

`CN(C1=C(c2ccccc2)C(=O)NC1=O)c1ccccc1` [SB-334860]: the “%Inh” value is 16%.

For `CN1c2ccc(CNc3ccc(F)cc3)cc2-c2c(cnn2C)S1(=O)=O`, the “%Inh” value stood at 0%.

Take `COc1cc(Nc2nccc(N3CCC(NC(=O)c4cccc(NC(C)=O)c4)C3)n2)cc(OC)c1OC` (stereo not drawn) [GSK1379754]: the “%Inh” value came out at 0%.

The subject of a further test is T1, PRKR.
T1 construct: gene EIF2AK2
To be noted: concentration: 1 μM, replicates: in singlicate; n = 1.
In the case of `CSc1ccc(-c2cc3ncnc(SCC(=O)O)c3s2)cc1`, the “%Inh” value came out at 0%.

For the molecule `CCc1nc(-c2cccc(C)c2)c(-c2ccnc(NCc3ccccc3)c2)s1`, the “%Inh” value came to 0%.

Regarding `COCCNC(=O)c1ccc(-c2cc(C(=O)NC3CC3)cc(F)c2C)cc1` [GW868318], the “%Inh” value was determined as 4%.

With `COc1ccc(COc2cc(-n3cnc4ccccc43)sc2C(N)=O)cc1` [GSK1024304], the “%Inh” value came to 0%.

For `COc1cc2ncn(-c3cc(OCc4sccc4Cl)c(C(N)=O)s3)c2cc1OC` [GSK448459], the “%Inh” value is recorded as 0%.

As for `O=C(NCCNc1ccnc(Nc2ccc(F)cc2)n1)c1cc2ccccc2s1` [GSK1379874], the “%Inh” value came to 0%.

In the case of `Cc1cccc(-c2nc(Nc3ccc4ncsc4c3)c3ccccc3n2)n1` [GW867588], the “%Inh” value is on record as 17%.

Consider `c1ccc(-c2n[nH]cc2-c2ccnc3ccccc23)nc1` [GW271431], for which the “%Inh” value is 0%.

Regarding `O=C(NCCNc1ccnc(Nc2ccc(F)cc2)n1)Nc1ccccc1F` [GSK1379880], the “%Inh” value came to 0%.

With `Cc1nnc(-c2ccc3occ(-c4ccc(C(C)O)cc4)c3c2)o1` (stereo not drawn), the “%Inh” value is reported as 0%.

As for `NS(=O)(=O)c1cccc(-c2ccc3nccc(-c4cccc(S(N)(=O)=O)c4)c3c2)c1` [GW867253], the “%Inh” value came to 4%.

For `CCCCCc1nc2c(N)ncnc2n1CCCCC` [SKF-97255], the “%Inh” value is reported as 0%.

Turning to `Cl.Oc1cccc(Nc2ccnc3cc(-c4ccncc4)ccc23)c1` [GW494601], the “%Inh” value is recorded as 21%.

In the case of `Fc1ccc(-c2ncn(CCCN3CCOCC3)c2-c2cccnc2)cc1` [SB-211743], the “%Inh” value came out at 0%.

Turning to `Cc1ccc(C(=O)NCC(N)=O)cc1-n1c(C)cc(OCc2ccc(F)cc2F)c(Br)c1=O`, the “%Inh” value is 0%.

`NS(=O)(=O)CCc1cccc(Nc2nccc(-c3c(-c4cccc(NC(=O)c5c(F)cccc5F)c4)nn4ccccc34)n2)c1` [GSK336735]: the “%Inh” value turned out to be 0%.

Take `COC(=O)Nc1nc2cc(Oc3ccc(NC(=O)Nc4cc(F)ccc4F)cc3)ccc2[nH]1.Cl` [GW701424]: the “%Inh” value is recorded as 0%.

Turning to `Cc1cn2c(=O)cc(N3CCOCC3)nc2n1Cc1cccc(Cl)c1Cl` [GSK2334006], the “%Inh” value worked out at 0%.

As to `N#Cc1c(N2CCOCC2)sc(-c2ccn[nH]2)c1-c1ccc(Cl)cc1`, the “%Inh” value is on record as 0%.

On to `Cc1cccc(Cn2ccn3c(=O)cc(N4CCOCC4)nc23)c1` [GSK2297542], for which the “%Inh” value worked out at 0%.

As for `COc1ccc(CNC(=O)NC2CCN(c3ccnc(Nc4ccc(OC)cc4)n3)C2)cc1` (stereo not drawn) [GSK1379727], the “%Inh” value is 0%.

As to `c1ccc(-c2cc(-c3c[nH]nc3-c3ccccn3)ccn2)cc1` [GW576604], the “%Inh” value stood at 3%.

Take `COc1cc2c(cc1OCCN1CCN(C)CC1)ncc1c3ccc(C#N)cc3[nH]c21`: the “%Inh” value is 30%.

With `COc1ccc(Nc2nccc(N3CCC(NC(=O)Nc4cccc(C(C)=O)c4)C3)n2)cc1` (stereo not drawn) [GSK1379731], the “%Inh” value turned out to be 0%.

Take `Cc1ccc(NC(=O)c2ccnc(N3CCN(C)CC3)c2)cc1-c1ccc(C(=O)NCC2CC2)cc1` [GW775604]: the “%Inh” value is on record as 0%.

Take `Cc1c(Cn2c(C)nn3c(=O)cc(N4CCOC(C)C4)nc23)cccc1C(F)(F)F` (stereo not drawn) [GSK2344444]: the “%Inh” value is recorded as 0%.

Regarding `O=C(NCCCN1CCOCC1)c1cccc(Nc2nccc(Nc3ccc(Oc4ccccc4)cc3)n2)c1` [GW663929], the “%Inh” value was 20%.

With `Nc1nc(-c2ccc3c(N)n[nH]c3c2)cc(N2CCCC2)n1` [GSK2227430], the “%Inh” value is recorded as 0%.

Consider `Nc1nccc(-c2c(-c3ccc(F)cc3)ncn2C2CCN(CC(F)(F)F)CC2)n1` [SB-236560], for which the “%Inh” value was 0%.

In the case of `COc1ccc(S(=O)(=O)NC2CCN(c3cc(C)nc(Nc4cccc(C#N)c4)n3)CC2)cc1.O=C(O)C(F)(F)F` [GSK1653539], the “%Inh” value is given as 1%.

Turning to `CN(C1=C(c2ccccc2)C(=O)NC1=O)c1ccccc1` [SB-334860], the “%Inh” value was determined as 17%.

As to `CN1c2ccc(CNc3ccc(F)cc3)cc2-c2c(cnn2C)S1(=O)=O`, the “%Inh” value was 0%.

For `COc1cc(Nc2nccc(N3CCC(NC(=O)c4cccc(NC(C)=O)c4)C3)n2)cc(OC)c1OC` (stereo not drawn) [GSK1379754], the “%Inh” value amounted to 0%.
